WRN helicase inh-1: blocks human WRN helicase | 360,000 tested, 0.46% active | Q14191 | AID 651768 | WRN helicase unwinding, fluorescent forked duplex, kinetic | Potency, µM (highest dose often 114 µM), inactives show at the highest dose activity change, negative = inhibition, actives largely listed as inhibitors; also: potency is read from the fitted curve at half-maximal effect; % is scaled to controls: 0 for no effect and ±100 for the full control effect; nearly all actives have a fitted effect of over 55% in size
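Screening of the MLSMR collection measured strand separation of a quenched forked DNA duplex (100 nM) by 20 nM WRN with 2 mM ATP, all final. Compounds were preincubated with enzyme 15 min at room temperature.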
Pol eta inh-1: DNA polymerase eta (human) inhibition | Q9Y253 | recombinant Pol eta, fluorescent DNA replication assay | AID 588591 | Potency, µM (titrated, usually from 114 µM), without a hit: at the highest dose activity change, negative = inhibition, most hits filed as inhibitors | 390,000 tested, 1.2% active; also: potency is read from the fitted curve at half-maximal effect; % is scaled to controls: 0 for no effect and ±100 for the full control effect
Target sequence (Q9Y253 whole entry, looked up): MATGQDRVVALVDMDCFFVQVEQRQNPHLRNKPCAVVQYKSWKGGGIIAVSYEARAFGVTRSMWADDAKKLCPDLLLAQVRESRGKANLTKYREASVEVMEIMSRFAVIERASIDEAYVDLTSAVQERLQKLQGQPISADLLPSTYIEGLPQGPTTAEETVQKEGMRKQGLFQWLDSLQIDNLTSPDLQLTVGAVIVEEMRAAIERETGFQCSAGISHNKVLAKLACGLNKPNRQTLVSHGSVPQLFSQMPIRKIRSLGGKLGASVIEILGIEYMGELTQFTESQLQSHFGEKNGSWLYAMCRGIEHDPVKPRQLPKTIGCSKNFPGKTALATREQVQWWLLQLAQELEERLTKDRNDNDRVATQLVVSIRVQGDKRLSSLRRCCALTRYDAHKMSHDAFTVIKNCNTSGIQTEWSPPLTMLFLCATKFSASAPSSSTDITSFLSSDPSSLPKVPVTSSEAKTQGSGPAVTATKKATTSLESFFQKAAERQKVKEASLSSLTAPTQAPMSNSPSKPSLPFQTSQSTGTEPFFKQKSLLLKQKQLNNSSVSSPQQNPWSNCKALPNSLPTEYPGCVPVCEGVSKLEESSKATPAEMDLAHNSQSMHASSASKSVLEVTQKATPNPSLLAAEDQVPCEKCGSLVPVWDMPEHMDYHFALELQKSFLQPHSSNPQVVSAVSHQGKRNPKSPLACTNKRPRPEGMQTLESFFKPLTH
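Fluorescent replication assay: 50 nM final substrate added after a 15 min room-temperature compound preincubation with 10 nM enzyme. Signal taken at 0 min and again at 10 min.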
POLI inh: DNA polymerase iota (human) inhibition; Q9UNA4; Pol iota fluorescent replication assay, 10 min; Potency, µM (titrated, usually from 115 µM), for inactives: at the top dose activity, negative = inhibition, usual class: inhibitors; 390,000 tested, 1% active; AID 588590; also: potency is read from the fitted curve at half-maximal effect
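Pol iota at 10 nM preincubated 15 min with compounds at room temperature; reaction started with fluorescent substrate, 50 nM final. Fluorescence read kinetically at 0 and 10 min; buffer-only wells as negative control.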
Pol kappa inh: inhibitors of human DNA polymerase kappa; Q9UBT6; purified Pol kappa, fluorescent DNA synthesis assay, 10 min; Potency, µM (top dose mostly 107 µM), inactives show at the top dose activity, negative = inhibition, usual class: inhibitors; 400,000 tested, 0.53% active; AID 588579; also: potency is read from the fitted curve at half-maximal effect; % is scaled to controls: 0 for no effect and ±100 for the full control effect
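Kinetic fluorescence readout at 0 and 10 min followed reaction start with substrate at 50 nM final. Beforehand, enzyme (10 nM Pol kappa) stood 15 min with compound at room temperature; buffer-only wells were negative controls.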
PI5P4Ka inh: PI5P4K alpha (human) kinase inhibition; PI5P4Kalpha enzyme, ADP-Glo luminescence, 60 min; stronger effect = lower value; max response, %; 330,000 tested, 1.2% active; active = max response of -50% or lower; inconclusive = between -30% and -50%; inactive = -30% or higher; also: value at the top dose of about 77 µM; % is scaled to controls: 0 for no effect and ±100 for the full control effect
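Quantitative HTS of the MLSMR library against PI5P4Kalpha with substrate. ATP added last at 5 microM final; room temperature, 60 minutes. Remaining ATP depleted, ADP converted and read as luminescence.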
Pol beta inh-1: DNA polymerase beta (human) inhibition | P06746 | Pol beta primer extension/strand displacement, fluorescence kinetic | Potency, µM (titrated, usually from 114 µM), for inactives: top-dose activity change, negative = inhibition, hits mostly inhibitors | 340,000 tested, 1.3% active | AID 485314; also: potency is read from the fitted curve at half-maximal effect; % is scaled to controls: 0 for no effect and ±100 for the full control effect
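Values derive from four-parameter Hill fits of normalized kinetic data: reads at 0 and 10 min following addition of 50 nM substrate to 10 nM Pol beta preincubated 15 min with compound.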
Pol beta inh-2: Human Pol beta inhibitor hit validation. AID 540280. shares compounds with Pol beta inh-1. Potency, µM, hits mostly inhibitors. Pol beta primer extension/strand displacement, fluorescence kinetic. 250 tested, 87% active; calls by dose curve; also: potency is read from the fitted curve at half-maximal effect
Klenow counter: inhibits Klenow fragment polymerase in counter-screen; shares compounds with Pol beta inh-1; Klenow exo- polymerase counter-screen, fluorescent DNA substrate; activity change, negative = inhibition, % at 57.1 µM; 250 tested, under 10 active; AID 540300
HIV RT counter: inhibits HIV-1 reverse transcriptase in counter-screen. shares compounds with Pol beta inh-1. HIV-1 RT polymerase activity, counter-screen. activity % (negative = inhibition, positive = activation), % at 57.1 µM. 250 tested, under 10 active. AID 540301
POLB valid: validation of human DNA polymerase beta inhibitors; 110 tested, 91% active; AID 540325; inhibition, % at 10 µM; radiolabeled primer extension gel assay, phosphorimager; shares compounds with Pol beta inh-1;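 active = inhibition at 10 µM of 30% or more; inconclusive = no clear call, values can overlap the other calls; inactive = inhibition at 10 µM under 30%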
Pol iota confirm: Inhibitors of human DNA polymerase iota, confirmation; shares compounds with Pol kappa inh; Pol iota primer extension, TAMRA/BHQ fluorescence; Potency, µM, usual class: inhibitors; 1,500 tested, 77% active; also: potency is read from the fitted curve at half-maximal effect
Pol eta inh-2: Pol eta (human) inhibition, cherry-pick confirmation. AID 720502. Pol eta primer extension, TAMRA/BHQ fluorescence, 10 min. 2,600 tested, 64% active. Potency, µM, actives largely listed as inhibitors. shares compounds with Pol eta inh-1; also: potency is read from the fitted curve at half-maximal effect
WRN helicase inh-2: confirmation of human WRN helicase inhibitors | shares compounds with WRN helicase inh-1 | WRN helicase DNA unwinding, fluorescence kinetic | Potency, µM (top dose mostly 57.1 µM), for inactives: at the highest dose activity, negative = inhibition, hits mostly inhibitors | 610 tested, 63% active; also: potency is read from the fitted curve at half-maximal effect; nearly all actives have a fitted effect of over 65% in size
TO displacement: binds DNA, flagged in WRN inhibitor counterscreen; shares compounds with WRN helicase inh-1; Potency, µM (doses to about 57.1 µM), for the others: at the top dose activity change, negative = inhibition, most hits filed as inhibitors; thiazole orange DNA binding displacement, fluorescence; AID 720499; 610 tested, 10% active;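 also: drop in dye fluorescence marks compound binding to DNA; potency is read from the fitted curve at half-maximal effect; % is scaled to controls: 0 for no effect and ±100 for the full control effect; nearly all actives have a fitted effect of over 60% in size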
BLM helicase inh: blocks human BLM helicase in WRN counterscreen; Recombinant BLM helicase DNA unwinding, red fluorescence; 610 tested, 60% active; AID 720503; Potency, µM (series often up to 57.1 µM), without a hit: top-dose activity change, negative = inhibition, most hits filed as inhibitors; shares compounds with WRN helicase inh-1; also: potency is read from the fitted curve at half-maximal effect; nearly all actives have a fitted effect of over 60% in size
ADP-Glo interf: ADP-Glo luciferase interference, PI5P4K counter-screen | shares compounds with PI5P4Ka inh | ADP-Glo detection counter-screen, luciferase luminescence, no enzyme | Potency, µM (top dose mostly 76.9 µM), for the others: at the top dose activity change, negative = inhibition, hits mostly inhibitors | 1,100 tested, under 10 active
* = called active by the depositor; [ ] = dose if it differs, or a comment. The list is not random: actives were taken first. Their share in the collection is about 2.8%. Unless noted, calls follow the shape of the dose curve; as a rule, active = well fitted curve in the direction sought with a large enough effect; inconclusive = small, poorly fitted or top-dose-only effect, or another doubt; inactive = no such curve, though single readings can be large; an effect the other way counts as inactive or inconclusive.

For CC(=O)c1ccc(NC(=O)c2cnn3c2NC(=C2CC2)C=C3C(F)F)cc1 the results were POLI inh 5% and Pol kappa inh 3%.
COc1ccc(N2CCN(C(=O)Cc3ccc(S(=O)(=O)N4CCOCC4)s3)CC2)cc1 was read as WRN helicase inh-1 inconclusive, Pol eta inh-1 20µM*, POLI inh 20µM*, Pol kappa inh 79µM*, PI5P4Ka inh -71*, Pol beta inh-1 13µM*, Pol beta inh-2 32*, Klenow counter -33, HIV RT counter 45, POLB valid 83*, Pol iota confirm 42*, Pol eta inh-2 48* and ADP-Glo interf 2%.
For Cc1cc(-c2nc3c4c5c(sc4[nH]c(=O)n3n2)CCC5)c(C)o1 the results were WRN helicase inh-1 inconclusive, Pol eta inh-1 13µM*, POLI inh 13µM*, Pol kappa inh inconclusive, PI5P4Ka inh -59*, Pol beta inh-1 3.5µM*, Pol beta inh-2 32*, Klenow counter -17, HIV RT counter 27, POLB valid 23 and ADP-Glo interf -6%.
Screening CC(C)c1ccc(C(=O)Nc2cc(-c3ccccc3F)nn2-c2ccccc2)cc1 returned Pol eta inh-1 -2%, POLI inh -3%, Pol kappa inh -7%[60.1 µM] and Pol beta inh-1 -17%.
CCN1CCN(C(=O)Cn2nc(-c3ccc(Cl)cc3)ccc2=O)CC1 was read as WRN helicase inh-1 -5%, Pol eta inh-1 -10%, POLI inh -12%, Pol kappa inh 1%, PI5P4Ka inh inconclusive, Pol beta inh-1 22% and ADP-Glo interf -8%.
Screening CCc1nnc(NC(=O)c2cc(-c3ccco3)nc3ccccc23)s1 returned WRN helicase inh-1 35µM*, Pol eta inh-1 16µM*, POLI inh 1.3µM*, Pol kappa inh 25µM*, PI5P4Ka inh -78*, Pol beta inh-1 8.9µM*, Pol beta inh-2 20*, Klenow counter -11, HIV RT counter 33, Pol iota confirm inconclusive, Pol eta inh-2 76*, WRN helicase inh-2 inconclusive, TO displacement 24µM*, BLM helicase inh 1.9µM* and ADP-Glo interf -6%.
Screening COC(=O)c1sc2cccc(F)c2c1S(=O)(=O)Nc1cc(C)c(Cl)cc1OC returned Pol eta inh-1 -20%, POLI inh -4%, Pol kappa inh 0% and Pol beta inh-1 -11%.
CN(C)C(CNC(=O)c1cc(-c2ccco2)nc2ccccc12)c1ccccc1 (stereo not drawn) was read as WRN helicase inh-1 inconclusive, Pol eta inh-1 11µM*, POLI inh inconclusive, Pol kappa inh 25µM*, PI5P4Ka inh -54*, Pol iota confirm 34*, Pol eta inh-2 76* and ADP-Glo interf -1%.
`Cc1c2cnn(CC(=O)Nc3c(F)c(F)cc(F)c3F)c(=O)c2c(C)n1Cc1ccccc1F` gave WRN helicase inh-1 inconclusive, Pol eta inh-1 40µM*, POLI inh 18µM*, Pol kappa inh 45µM*, PI5P4Ka inh -56*, Pol beta inh-1 6.3µM*, Pol beta inh-2 6.3*, Klenow counter -33, HIV RT counter -6, Pol iota confirm 30*, Pol eta inh-2 60*, WRN helicase inh-2 19µM*, TO displacement 27%, BLM helicase inh 3.8µM* and ADP-Glo interf 4%.
For CCOc1ccc(CCNS(=O)(=O)c2cn(C)cn2)cc1OCC the results were WRN helicase inh-1 3%, Pol eta inh-1 -4%, POLI inh inconclusive, Pol kappa inh inconclusive, PI5P4Ka inh -26, Pol beta inh-1 12% and ADP-Glo interf 0%.
For Cn1c(CCNC(=O)c2ccco2)nc2ccccc21 the results were WRN helicase inh-1 12%, Pol eta inh-1 -20%, POLI inh 21%, Pol kappa inh -10% and PI5P4Ka inh -3.
`O=C(NC1CCC(O)CC1)c1cc(-c2ccco2)nc2ccccc12` (stereo not drawn) gave WRN helicase inh-1 inconclusive, Pol eta inh-1 25µM*, POLI inh 35µM*, Pol kappa inh inconclusive, PI5P4Ka inh -67*, Pol beta inh-1 13µM*, Pol beta inh-2 28*, Klenow counter -17, HIV RT counter 41, POLB valid 84*, Pol iota confirm 67*, Pol eta inh-2 76* and ADP-Glo interf -6%.

Screens (PubChem BioAssay)
